# Assay results reported in PubChem BioAssay (EPA / NIEHS).
# Inconclusive results are not listed. Activity calls are given as the source filed them. The calls were made as follows, unless noted: active = hit-call score of the fitted dose curve at least 0.9, where 1 is the maximum; inactive = score below 0.9.
# What was measured:
# [1] = ATG_TAL_CIS: Attagene CIS-FACTORIAL HepG2 Assay for human TAL Basal Promoter (AID 2282966); conditions: HepG2 Attagene cis-factorial TAL promoter reporter; actives raise or lower the signal;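 also: background control endpoint measuring basal TAL promoter reporter mRNA not a specific factor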
# Summary of the method: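 After 24 hours of chemical exposure, transfected HepG2 cells yielded RNA that was converted to 6-FAM-labelled, HpaI-digested reporter fragments for capillary electrophoresis. Values derive from bidirectional fitting against DMSO controls.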
# [2] = ATG_TGFb_CIS: Attagene CIS-FACTORIAL HepG2 Assay for human Transforming Growth Factor (TGF) (AID 2282967); conditions: HepG2 Attagene CIS TGFb reporter, mRNA transcription; actives raise or lower the signal
# Summary of the method: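 Endogenous TGFB1-linked transcription factor activity read as reporter mRNA via RT-PCR and capillary electrophoresis, 24 h after dosing transiently transfected HepG2 cells. Gain or loss of signal fitted relative to DMSO.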
# [3] = ATG_VDRE_CIS: Attagene CIS-FACTORIAL HepG2 Assay for human Vitamin D Receptor Element (VDRE) (AID 2282968); conditions: HepG2 VDRE cis-reporter transcription, actives raise or lower the signal
# Summary of the method: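 Compounds were applied for 24 h to HepG2 cells transfected with promoter-regulated reporter units. Total RNA was reverse-transcribed, and reporter amplicons were fluorescently labelled and sized by capillary electrophoresis.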
# [4] = target: X-box-binding protein 1 (Homo sapiens) (UniProt P17861); assay: ATG_Xbp1_CIS: Attagene CIS-FACTORIAL HepG2 Assay for human X-box Binding Protein 1 (XBP1) (AID 2282972); conditions: HepG2 XBP1 cis-element reporter, Attagene multiplex; actives raise or lower the signal
# Summary of the method: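 Changes in reporter transcript abundance, read by RT-PCR and capillary electrophoresis, reflect endogenous transcription factor activity. Transfected HepG2 cells received compound for 24 hours; DMSO defined baseline for bidirectional analysis.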
# [5] = target: Estrogen-related receptor gamma (Homo sapiens) (UniProt P62508); assay: ATG_ERRg_TRANS: Attagene TRANS-FACTORIAL HepG2 Assay for human Estrogen-Related Receptor gamma (ERRg) (AID 2282977; active = hit-call score of the fitted dose curve at least 0.9, where 1 is the maximum;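 also: hits increase reporter signal over DMSO so potencies reflect activators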); conditions: HepG2 Attagene TRANS reporter, ERRg transactivation
# Summary of the method: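 Exogenous NR-Gal4 chimera activity measured as reporter transcript induction after 24 h in transiently transfected HepG2 cells. RNA reverse-transcribed, PCR-amplified, 6-FAM-labelled and resolved by capillary electrophoresis; increase over DMSO baseline.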
# [6] = target: Oxysterols receptor LXR-alpha (Homo sapiens) (UniProt Q13133); assay: ATG_LXRa_TRANS: Attagene TRANS-FACTORIAL HepG2 Assay for human Liver X Receptor alpha (LXRa) (AID 2282980; active = hit-call score of the fitted dose curve at least 0.9, where 1 is the maximum); conditions: HepG2 Attagene TRANS reporter, LXRa transactivation
# Summary of the method: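 Transfect HepG2 with GAL4-UAS multiplex reporter constructs (TRANS format, chimeric receptor-GAL4); treat 24 h; extract RNA, reverse-transcribe, PCR-amplify, FAM-label, HpaI-digest; resolve fragments by capillary electrophoresis. Upward response vs DMSO.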
# [7] = target: Hepatocyte nuclear factor 4-alpha (Homo sapiens) (UniProt P41235); assay: ATG_HNF4a_TRANS: Attagene TRANS-FACTORIAL HepG2 Assay for human Hepatocyte Nuclear Factor 4 alpha (HNF4a) (AID 2282982; active = hit-call score of the fitted dose curve at least 0.9, where 1 is the maximum); conditions: HepG2 HNF4a transactivation reporter, mRNA readout
# Summary of the method: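 Endpoint reflects transcriptional activation of a GAL4-UAS reporter by an HNF4a-GAL4 chimera in transfected HepG2 cells, 24 h post-dosing. Fluorescence from RT-PCR products separated by capillary electrophoresis; DMSO baseline.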
# [8] = ATG_M_06_TRANS: Attagene TRANS-FACTORIAL HepG2 Assay for M06 Transcription Factor (Internal Marker) (AID 2282983; active = hit-call score of the fitted dose curve at least 0.9, where 1 is the maximum); conditions: HepG2 Attagene TRANS M06 internal marker reporter
# Summary of the method: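 Background control endpoint: reporter mRNA from transiently transfected HepG2 after 24 h dosing, detected by RT-PCR with capillary electrophoresis fluorescence. Analysed for gain versus DMSO.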
# [9] = ATG_M_32_TRANS: Attagene TRANS-FACTORIAL HepG2 Assay for M32 Transcription Factor (Internal Marker) (AID 2282984; active = hit-call score of the fitted dose curve at least 0.9, where 1 is the maximum); conditions: HepG2 Attagene TRANS M32 internal marker reporter
# Summary of the method: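 Internal-marker readout from a multiplexed transcription reporter panel. HepG2 cells were transfected with GAL4-UAS reporter units, treated 24 hours, and reporter transcript levels determined by fluorescence after RT-PCR and capillary separation.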
# [10] = target: Nuclear receptor subfamily 4 group A member 2 (Homo sapiens) (UniProt P43354); assay: ATG_NURR1_TRANS: Attagene TRANS-FACTORIAL HepG2 Assay for human Nuclear Receptor Related Protein 1 (NURR1) (AID 2282985; active = hit-call score of the fitted dose curve at least 0.9, where 1 is the maximum); conditions: HepG2 Attagene TRANS reporter, mRNA readout
# Summary of the method: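 Endpoint: reporter mRNA increase relative to DMSO. HepG2 cells transfected with reporter units, treated 24 h; RNA processed by RT-PCR, labelling, HpaI digestion and capillary electrophoresis.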
# [11] = target: Transcriptional activator Myb (Homo sapiens) (UniProt P10242); assay: ATG_Myb_CIS: Attagene CIS-FACTORIAL HepG2 Assay for human Myeloblastosis (Myb) Proto-Oncogene Transcription Factor (AID 2282986); conditions: HepG2 Attagene CIS-FACTORIAL Myb reporter transcription; actives raise or lower the signal
# Summary of the method: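 Reporter transcript levels, quantified by fluorescent RT-PCR and capillary electrophoresis, serve as the read-out. Transfected HepG2 cells carrying cis-promoter reporter units are dosed for 24 hours, and curves are fitted bidirectionally against DMSO controls.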
# [12] = target: Nuclear respiratory factor 1 (Homo sapiens) (UniProt Q16656); assay: ATG_NRF1_CIS: Attagene CIS-FACTORIAL HepG2 Assay for human Nuclear Respiratory Factor 1 (NRF1) Orphan Gene (AID 2282987); conditions: HepG2 NRF1 cis-element reporter, Attagene multiplex; actives raise or lower the signal
# Summary of the method: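 Multiplexed cis-reporter assay, HepG2 cells, 24 h treatment. Total RNA → oligo(dT) RT → PCR with reporter-specific primers → 6-FAM primer extension → HpaI cut → CE. Bidirectional fit vs DMSO.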
# [13] = target: Oxysterols receptor LXR-beta (Homo sapiens) (UniProt P55055); assay: ATG_LXRb_TRANS: Attagene TRANS-FACTORIAL HepG2 Assay for human Liver X Receptor beta (LXRb) (AID 2282981; active = hit-call score of the fitted dose curve at least 0.9, where 1 is the maximum); conditions: HepG2 Attagene TRANS GAL4-LXRb reporter, mRNA
# Summary of the method: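 Multiplexed reporter assay, HepG2, 24 h dosing. Fluorescence of labelled RT-PCR products after capillary electrophoresis gives transcript level; positive fitting direction relative to DMSO.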
# [14] = ATG_M_19_TRANS: Attagene TRANS-FACTORIAL HepG2 Assay for M19 Transcription Factor (Internal Marker) (AID 2282974; active = hit-call score of the fitted dose curve at least 0.9, where 1 is the maximum); conditions: HepG2 Attagene TRANS-FACTORIAL M19 internal marker reporter
# Summary of the method: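 Fluorescence of 6-FAM-labelled reporter cDNA fragments, separated by capillary electrophoresis, served as the readout. These derived from HepG2 cells carrying transfected GAL4-UAS reporter units after 24 h dosing, with DMSO as negative control.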
# [15] = ATG_GAL4_TRANS: Attagene TRANS-FACTORIAL HepG2 Assay for GAL4 (Internal Marker) (AID 2282976; active = hit-call score of the fitted dose curve at least 0.9, where 1 is the maximum); conditions: HepG2 Attagene TRANS GAL4 internal marker reporter
# Summary of the method: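 First, HepG2 cells were transfected with reporter units under GAL4-UAS control. Next, they were treated with chemical for 24 h. Finally, RNA was reverse-transcribed, PCR-amplified, FAM-labelled and resolved by capillary electrophoresis, with induction scored against DMSO.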
# [16] = target: Steroid hormone receptor ERR1 (Homo sapiens) (UniProt P11474); assay: ATG_ERRa_TRANS: Attagene TRANS-FACTORIAL HepG2 Assay for human Estrogen-Related Receptor alpha (ERRa) (AID 2282971; active = hit-call score of the fitted dose curve at least 0.9, where 1 is the maximum); conditions: HepG2 Attagene TRANS reporter, ERRa transactivation
# Summary of the method: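 Reporter transcript induction was quantified by RT-PCR and capillary electrophoresis of FAM-labelled, HpaI-cut products after 24 h treatment of HepG2 cells carrying transiently transfected GAL4-UAS reporter units and an exogenous ERRa-Gal4 fusion; activity scored as increase over DMSO.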
# Nuclear receptor subfamily 4 group A member 2 (Homo sapiens), sequence (P43354 whole entry, looked up): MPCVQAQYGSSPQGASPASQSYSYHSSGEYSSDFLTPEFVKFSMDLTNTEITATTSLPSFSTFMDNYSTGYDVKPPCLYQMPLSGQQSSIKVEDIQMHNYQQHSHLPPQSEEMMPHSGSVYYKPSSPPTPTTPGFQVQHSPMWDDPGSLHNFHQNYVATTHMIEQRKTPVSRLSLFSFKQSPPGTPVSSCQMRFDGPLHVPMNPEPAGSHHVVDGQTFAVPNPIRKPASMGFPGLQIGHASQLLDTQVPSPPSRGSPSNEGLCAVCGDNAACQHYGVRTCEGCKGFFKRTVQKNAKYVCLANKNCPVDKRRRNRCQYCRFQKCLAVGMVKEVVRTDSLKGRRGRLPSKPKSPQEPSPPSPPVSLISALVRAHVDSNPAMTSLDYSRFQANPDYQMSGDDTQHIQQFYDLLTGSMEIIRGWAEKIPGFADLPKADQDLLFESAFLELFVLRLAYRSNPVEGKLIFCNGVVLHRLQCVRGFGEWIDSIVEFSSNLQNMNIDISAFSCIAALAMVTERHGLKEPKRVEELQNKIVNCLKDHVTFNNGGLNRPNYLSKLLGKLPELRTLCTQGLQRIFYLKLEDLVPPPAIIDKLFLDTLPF
# Nuclear respiratory factor 1 (Homo sapiens), sequence (Q16656 whole entry, looked up): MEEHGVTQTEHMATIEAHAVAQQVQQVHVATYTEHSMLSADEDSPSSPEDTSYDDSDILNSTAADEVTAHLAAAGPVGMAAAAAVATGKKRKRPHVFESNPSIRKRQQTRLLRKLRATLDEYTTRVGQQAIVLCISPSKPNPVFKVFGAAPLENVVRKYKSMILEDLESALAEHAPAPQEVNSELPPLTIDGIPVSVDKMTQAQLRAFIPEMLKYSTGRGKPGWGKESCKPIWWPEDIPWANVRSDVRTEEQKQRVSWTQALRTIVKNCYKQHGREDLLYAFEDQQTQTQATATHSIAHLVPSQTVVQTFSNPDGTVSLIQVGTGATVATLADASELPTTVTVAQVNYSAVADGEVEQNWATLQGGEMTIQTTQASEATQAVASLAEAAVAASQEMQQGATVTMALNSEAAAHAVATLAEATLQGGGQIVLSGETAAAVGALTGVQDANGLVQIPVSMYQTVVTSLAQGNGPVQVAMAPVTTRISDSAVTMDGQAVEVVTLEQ
# Oxysterols receptor LXR-alpha (Homo sapiens), sequence (Q13133 whole entry, looked up, the tested form may be a part): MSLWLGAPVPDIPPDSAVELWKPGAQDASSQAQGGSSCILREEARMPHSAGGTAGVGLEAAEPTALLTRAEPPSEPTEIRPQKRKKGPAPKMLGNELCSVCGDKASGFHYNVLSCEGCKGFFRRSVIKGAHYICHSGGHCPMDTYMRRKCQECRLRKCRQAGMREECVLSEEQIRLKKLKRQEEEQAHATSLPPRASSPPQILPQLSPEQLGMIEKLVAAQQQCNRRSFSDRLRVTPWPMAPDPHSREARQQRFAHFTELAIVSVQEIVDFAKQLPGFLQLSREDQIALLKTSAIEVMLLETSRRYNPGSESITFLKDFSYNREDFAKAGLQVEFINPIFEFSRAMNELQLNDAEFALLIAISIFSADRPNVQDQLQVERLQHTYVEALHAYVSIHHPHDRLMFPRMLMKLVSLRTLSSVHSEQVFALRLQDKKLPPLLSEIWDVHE
# Transcriptional activator Myb (Homo sapiens), sequence (P10242 whole entry, looked up): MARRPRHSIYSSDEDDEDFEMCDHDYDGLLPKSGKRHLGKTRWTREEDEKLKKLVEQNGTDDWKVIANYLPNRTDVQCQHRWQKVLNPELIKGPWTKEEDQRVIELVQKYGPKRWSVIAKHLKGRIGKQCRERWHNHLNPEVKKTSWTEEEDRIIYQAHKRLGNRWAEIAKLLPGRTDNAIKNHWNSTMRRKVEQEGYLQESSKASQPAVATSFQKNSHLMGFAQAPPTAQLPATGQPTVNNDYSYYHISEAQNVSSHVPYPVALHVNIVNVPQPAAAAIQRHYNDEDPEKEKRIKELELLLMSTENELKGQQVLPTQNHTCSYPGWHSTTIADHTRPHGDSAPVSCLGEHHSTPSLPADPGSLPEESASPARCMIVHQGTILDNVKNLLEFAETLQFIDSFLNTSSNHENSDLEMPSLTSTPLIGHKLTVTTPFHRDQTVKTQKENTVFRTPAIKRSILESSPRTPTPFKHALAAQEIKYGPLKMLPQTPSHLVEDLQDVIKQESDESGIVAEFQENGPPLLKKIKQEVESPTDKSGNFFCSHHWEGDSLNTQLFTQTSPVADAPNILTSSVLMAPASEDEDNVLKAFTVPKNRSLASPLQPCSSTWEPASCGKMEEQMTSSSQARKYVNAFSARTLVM
# X-box-binding protein 1 (Homo sapiens), sequence (P17861 whole entry, looked up): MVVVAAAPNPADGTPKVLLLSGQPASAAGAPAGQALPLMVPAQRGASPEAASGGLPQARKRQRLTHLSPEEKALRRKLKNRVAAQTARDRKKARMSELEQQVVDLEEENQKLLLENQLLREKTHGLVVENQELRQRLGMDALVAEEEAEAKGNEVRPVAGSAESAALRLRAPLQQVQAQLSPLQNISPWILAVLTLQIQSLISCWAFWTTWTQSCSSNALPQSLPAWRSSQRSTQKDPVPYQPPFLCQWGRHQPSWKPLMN
# Hepatocyte nuclear factor 4-alpha (Homo sapiens), sequence (P41235 whole entry, looked up, the tested form may be a part): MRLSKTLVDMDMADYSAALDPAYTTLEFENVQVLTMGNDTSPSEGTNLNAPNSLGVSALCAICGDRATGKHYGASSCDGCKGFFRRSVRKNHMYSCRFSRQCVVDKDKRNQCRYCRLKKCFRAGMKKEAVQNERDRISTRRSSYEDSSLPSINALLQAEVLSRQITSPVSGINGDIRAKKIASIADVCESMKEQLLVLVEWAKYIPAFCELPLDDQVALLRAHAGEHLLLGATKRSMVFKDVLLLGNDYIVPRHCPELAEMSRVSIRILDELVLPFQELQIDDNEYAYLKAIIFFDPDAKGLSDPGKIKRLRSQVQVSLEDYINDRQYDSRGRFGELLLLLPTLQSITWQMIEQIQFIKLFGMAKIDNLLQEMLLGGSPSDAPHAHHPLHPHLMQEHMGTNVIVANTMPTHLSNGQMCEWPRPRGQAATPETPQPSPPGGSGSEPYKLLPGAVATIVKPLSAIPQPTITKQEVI
# Oxysterols receptor LXR-beta (Homo sapiens), sequence (P55055 whole entry, looked up, the tested form may be a part): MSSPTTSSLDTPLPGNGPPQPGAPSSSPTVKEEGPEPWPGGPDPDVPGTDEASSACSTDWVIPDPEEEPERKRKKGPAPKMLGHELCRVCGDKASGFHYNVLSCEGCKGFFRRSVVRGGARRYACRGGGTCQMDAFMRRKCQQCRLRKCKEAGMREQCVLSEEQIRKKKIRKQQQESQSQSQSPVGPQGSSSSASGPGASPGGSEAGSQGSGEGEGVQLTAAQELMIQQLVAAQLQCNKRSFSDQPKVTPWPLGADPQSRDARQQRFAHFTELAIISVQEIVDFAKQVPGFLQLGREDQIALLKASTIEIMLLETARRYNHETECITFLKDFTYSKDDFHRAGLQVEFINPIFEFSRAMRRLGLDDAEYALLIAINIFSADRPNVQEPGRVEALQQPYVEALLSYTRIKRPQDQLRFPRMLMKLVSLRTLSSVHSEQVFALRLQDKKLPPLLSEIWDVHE
# Estrogen-related receptor gamma (Homo sapiens), sequence (P62508 whole entry, looked up, the tested form may be a part): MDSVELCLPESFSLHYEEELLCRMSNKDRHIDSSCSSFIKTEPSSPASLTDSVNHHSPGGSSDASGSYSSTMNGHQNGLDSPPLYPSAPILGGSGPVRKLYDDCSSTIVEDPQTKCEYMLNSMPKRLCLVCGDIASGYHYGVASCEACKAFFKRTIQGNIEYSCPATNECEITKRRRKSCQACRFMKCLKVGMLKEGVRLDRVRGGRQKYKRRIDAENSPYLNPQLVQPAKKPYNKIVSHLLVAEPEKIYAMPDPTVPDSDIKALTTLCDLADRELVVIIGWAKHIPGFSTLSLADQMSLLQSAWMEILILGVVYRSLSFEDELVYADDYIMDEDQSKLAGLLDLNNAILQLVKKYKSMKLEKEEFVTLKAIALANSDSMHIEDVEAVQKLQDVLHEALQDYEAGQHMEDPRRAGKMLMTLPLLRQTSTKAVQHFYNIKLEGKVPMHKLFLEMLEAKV
# Steroid hormone receptor ERR1 (Homo sapiens), sequence (P11474 whole entry, looked up, the tested form may be a part): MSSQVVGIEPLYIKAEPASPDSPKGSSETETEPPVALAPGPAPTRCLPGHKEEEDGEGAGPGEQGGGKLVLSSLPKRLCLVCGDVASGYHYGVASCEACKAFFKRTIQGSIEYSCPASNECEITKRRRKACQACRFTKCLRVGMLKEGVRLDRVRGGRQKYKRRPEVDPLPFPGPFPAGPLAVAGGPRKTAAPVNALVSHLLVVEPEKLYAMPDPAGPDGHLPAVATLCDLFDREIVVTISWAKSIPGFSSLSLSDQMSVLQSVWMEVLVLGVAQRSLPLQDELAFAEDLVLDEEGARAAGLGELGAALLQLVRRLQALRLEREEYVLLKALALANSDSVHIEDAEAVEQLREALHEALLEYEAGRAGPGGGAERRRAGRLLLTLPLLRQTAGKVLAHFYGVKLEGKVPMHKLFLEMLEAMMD
structure (smiles),measurement,setting,value
N#Cc1nc(Cl)c(Cl)c(Cl)c1Cl,outcome,[1],inactive
same,outcome,[2],inactive
same,AC50,[3],4.14 µM (active)
same,AC50,[4],5.85 µM (active)
same,outcome,[5],inactive
same,outcome,[6],inactive
same,AC50,[7],5.77 µM (active)
same,outcome,[8],inactive
same,outcome,[9],inactive
same,outcome,[10],inactive
same,AC50,[11],2.71 µM (active)
same,AC50,[12],5.93 µM (active)
NCCCN1CCOCC1,outcome,[1],inactive
same,outcome,[2],inactive
same,outcome,[3],inactive
same,outcome,[4],inactive
same,outcome,[13],inactive
same,outcome,[8],inactive
same,outcome,[10],inactive
same,outcome,[11],inactive
same,outcome,[12],inactive
CC(CN1c2ccccc2Sc2ccccc21)N(C)C (stereo not drawn),AC50,[1],50.2 µM (active)
same,outcome,[2],inactive
same,AC50,[4],24.2 µM (active)
same,outcome,[14],inactive
same,outcome,[6],inactive
same,outcome,[13],inactive
same,outcome,[7],inactive
same,outcome,[10],inactive
same,outcome,[11],inactive
same,outcome,[12],inactive
OC1OC[C@@H](O)[C@H](O)[C@H]1O (stereo partly drawn),outcome,[1],inactive
same,outcome,[2],inactive
same,outcome,[4],inactive
same,outcome,[14],inactive
same,outcome,[6],inactive
same,outcome,[13],inactive
same,outcome,[7],inactive
same,outcome,[9],inactive
same,outcome,[11],inactive
same,outcome,[12],inactive
CC(C)[C@H]1CC[C@@H](C)CC1=O,outcome,[1],inactive
same,outcome,[2],inactive
same,outcome,[4],inactive
same,outcome,[14],inactive
same,outcome,[15],inactive
same,outcome,[6],inactive
same,outcome,[7],inactive
same,outcome,[8],inactive
same,outcome,[9],inactive
same,outcome,[10],inactive
same,outcome,[11],inactive
same,outcome,[12],inactive
CCC(C(=O)NC(N)=O)c1ccccc1 (stereo not drawn),outcome,[1],inactive
same,outcome,[2],inactive
same,outcome,[16],inactive
same,outcome,[4],inactive
same,outcome,[14],inactive
same,outcome,[13],inactive
same,outcome,[8],inactive
same,outcome,[9],inactive
same,outcome,[11],inactive
same,outcome,[12],inactive
